PvdQ inh: blocks Pseudomonas aeruginosa PvdQ acylase activity; AID 488965; inhibition, % at 10 µM; purified PvdQ acylase, fluorescence plate reader; 340,000 tested, 0.063% active; in the data active = inhibition above about 30%, passing the limit was not always enough
ERAP1 HTS inh: blocks human ERAP1 aminopeptidase activity; Q9NZ08; recombinant ERAP1, Leu-AMC fluorescence, 60 min; inhibition, % at 10.7 µM; 340,000 tested, 0.15% active; AID 652197;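 active = mean replicate inhibition of at least 30%, or all replicates individually reaching that 30% level; inactive = mean below 30% and not every replicate reaching it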
ARNT-TACC3 inh: disrupts binding between human ARNT and TACC3 | AlphaScreen His-ARNT PAS-B/GST-TACC3 binding, luminescence; TACC3 fragment carries E629A point mutation | Q9Y6A5 | inhibition, % at 9.99 µM | 390,000 tested, 0.66% active;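 active = mean inhibition of replicates at least 50% and at least half of replicates each reaching 50%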
Ecoli rRNA inh: inhibitors of bacterial rRNA selective over humanized ribosomes. E. coli WT GFP vs humanized-ribosome RFP mutants, fluorescence, 24 h; hits give low values; DMSO median 0, no signal -100. GFP signal change (wild-type ribosome), % (concentration not given with the values). 350,000 tested, 1.6% active. AID 720706;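 active = significant combined selectivity score with lowered wild-type GFP, culture density cut under 30%, mutant RFP and density less affected; inactive = any of these conditions unmet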
F508del corr: CFTR F508del correction in bronchial cells | CFBE cells, YFP halide quenching; stimulated with forskolin plus potentiator P3; % fluorescence drop versus neutral controls | activity (quench increase), % at 7.58 µM | 350,000 tested, 0.36% active;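 active = mean added fluorescence quench of at least 8% versus neutral control, with both replicates also reaching 8%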;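 also: cells transiently co-express mutant CFTR-F508del with the halide-sensitive YFP; corrector assay measuring rescue of mutant channel to the surface after 24 h compound exposure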
Numbers stand for hits; - = inactive; . = no result shown. Rows were chosen to be rich in hits. Some 2.1% of all compounds tested hit in one or more screens of this group.

SMILES	PvdQ inh	ERAP1 HTS inh	ARNT-TACC3 inh	Ecoli rRNA inh	F508del corr
COc1cccc(C(=O)/C=C/Nc2ccc(S(=O)(=O)Nc3nc(C)cc(C)n3)cc2)c1	-	-	-	-21	.
CCCC#Cc1cnc2c(c1)C(=O)N([C@H](C)CO)C[C@@H](C)[C@H](CN(C)C(=O)NCCC)O2	.	-	-	-	-
O=C(N/N=C/c1ccccn1)c1ccc(Br)o1	-	.	69	.	.
C[C@H]1CN([C@@H](C)CO)C(=O)c2cc(C#CC(C)(C)O)cnc2O[C@H]1CN(C)Cc1ccccn1	.	-	-	-	-
O=C(NNC(=O)c1cccc(S(=O)(=O)N2CCc3ccccc32)c1)c1ccccc1	-	-	.	-26	-
Nc1nc(-c2ccc3ccccc3c2)cs1	-	-	-	-	-
Cc1ccc(CNC(=O)Cc2ccc(-n3cccc3)cc2)cc1	-	.	-	.	.
C=CCn1c(SCC(=O)c2ccc(O)c(O)c2)nnc1-c1cccc(C)c1	-	-	-	-27	-
COc1cc(C(=O)NNC(=S)NC(=O)/C=C/c2ccccc2)cc(OC)c1OC	-	-	-	-15	.
COC(=O)c1ccc(N)c2c(N)ccc(C(=O)OC)c12	.	-	.	-	-
Brc1ccc(-c2ccc(CNCc3ccccn3)o2)cc1	-	-	-	-	-
O=C(CNC(=O)c1ccco1)OCc1ccc(Cl)cc1	-	.	-	.	.
CN1CCC/C1=C1/C(=O)N(c2ccccc2)N=C1NC(=O)Nc1cccc(Cl)c1	-	-	-	-31	-
C[C@H](CO)N1C[C@H](C)[C@@H](CN(C)Cc2ccc(C(F)(F)F)cc2)Oc2c(NS(=O)(=O)c3cn(C)cn3)cccc2C1=O	.	-	.	-	-
CCc1nc(C)cc2c1sc1ccccc12	.	.	.	-	-
Cc1[nH]c2ccccc2c1CCNC(=O)c1ccc2nccnc2c1	-	-	-	-	-
O=[N+]([O-])c1ccccc1CNC(Cc1ccccc1)c1ccccc1 (stereo not given)	-	-	-	-30	-
COc1ccccc1-c1ccc2c(c1)O[C@H](CN(C)C(=O)Nc1cccc(F)c1)[C@H](C)CN([C@H](C)CO)S2(=O)=O	.	-	-	-	-
COCCCn1c(SCCc2ccccc2)nc2cc(OC)c(OC)cc2c1=N	-	-	-	-41	-
COc1ccc(C2CC(c3ccc4ccccc4c3)=NN2C(=O)CN2CCC(C(N)=O)CC2)cc1 (stereo not given)	-	-	-	-48	-
COc1ccccc1-c1ccc2n(c1=O)C[C@H]1[C@H](CO)[C@@H](C(=O)NCC3CC3)N(S(C)(=O)=O)[C@@H]21	.	-	-	-	.
O=C(Nc1ccccc1)N1CCCCN2[C@H](CO)[C@H](c3ccc(C#CC4CC4)cc3)[C@H]2C1	.	-	-	-	-
O=C(N[C@H]1CC[C@H](CCn2cc(C3CC3)nn2)O[C@@H]1CO)c1cccnc1	.	-	-	-	-
COC(=O)N/N=C/c1cn(Cc2ccccc2Cl)c2ccccc12	-	-	-	-26	.
Clc1ccc(C[n+]2cc(-c3ccccc3)n3c2CCC3)cc1Cl	-	-	-	.	.
SMILES	PvdQ inh	ERAP1 HTS inh	ARNT-TACC3 inh	Ecoli rRNA inh	F508del corr
COc1ccc(S(=O)(=O)Nc2ccc3c(c2)C(=O)N([C@@H](C)CO)C[C@H](C)[C@@H](CN(C)C)OCCCC[C@H](C)O3)cc1	.	-	-	-	-
COc1cc(C(O)c2nc3ccccc3n2C(C)C)cc(OC)c1OC (stereo not given)	-	-	50	-	-
Cc1ccnc(NC(c2cccnc2)c2ccc3cccnc3c2O)c1 (stereo not given)	-	-	61	-	-
Cc1ccc(S(=O)(=O)N2CCC(C)CC2)c([N+](=O)[O-])c1	-	-	-	-25	-
O=C(Nc1csc([N+](=O)[O-])c1)Nc1c(Cl)cccc1Cl	-	.	-	-32	-
COc1ccc(S(=O)(=O)N(C)C[C@@H]2OCCCC[C@@H](C)Oc3ccc(NS(=O)(=O)c4ccccc4)cc3C(=O)N([C@H](C)CO)C[C@H]2C)cc1	.	-	-	-	-
CN(C)c1ccc(CNC(=O)C2(C)Cc3c(-c4ccc5c(c4)OCO5)ccnc3O2)cc1 (stereo not given)	.	-	.	-14.9	-
C[C@H](CO)N1C[C@H](C)[C@H](CN(C)C(=O)c2ccccc2F)Oc2ncc(-c3cccnc3)cc2C1=O	.	-	-	-	-
COc1cc(CNCc2ccccn2)ccc1OCC(N)=O	-	-	49.0	-	-
O=C(N/N=C/c1ccc([N+](=O)[O-])cc1)c1cc(-c2ccc3c(c2)OCO3)n[nH]1	-	-	-	-	-

Screening results (PubChem BioAssay)
